PubChem BioAssay (NCATS)
Inconclusive results are not listed. Activity calls are given as the source filed them. Unless noted, calls follow the shape of the dose curve; as a rule, active = well fitted curve in the direction sought with a large enough effect; inconclusive = small, poorly fitted or top-dose-only effect, or another doubt; inactive = no such curve, though single readings can be large; an effect the other way counts as inactive or inconclusive.

Assays:
[1] = Cell Viability - Hek293 (AID 427;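 active = compounds whose dose-response curve shows a full or clear partial loss of cell viability, called from curve shape rather than a numeric limit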;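 also: potency is read from the fitted curve at half-maximal effect; cells exposed to compound for 40 hours at 37 °C before reading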); conditions: qHTS
Outline: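 Luminescent ATP content (CellTiter-Glo, 20 min at room temperature) was measured after a 40 hr, 37 °C compound exposure of HEK293 cells. AC50 values came from Hill-equation fits of qHTS concentration-response data normalized to DMSO and 100 uM tamoxifen.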

[2] = Cell Viability - HepG2 (AID 433; calls by dose curve;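 also: potency is read from the fitted curve at half-maximal effect; potency for ATP loss meaning cytotoxicity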); conditions: qHTS
Outline: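 Read-out is luciferase-based quantitation of cellular ATP as a measure of viable HepG2 cells after 40 h treatment at 37 °C. Signal decrease is scaled between DMSO-only and 100 uM tamoxifen controls, with AC50 fitted by the Hill equation.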

[3] = Cell Viability - MRC5 (AID 434; calls by dose curve;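 also: potency is read from the fitted curve at half-maximal effect; cells exposed to compound for 40 hours at 37 °C; potency reflects cytotoxicity seen as loss of intracellular ATP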); conditions: MRC5 lung fibroblast viability, qHTS
Outline: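 ATP luminescence read-out (CellTiter-Glo, 20 min RT) after 40 hr, 37 °C compound exposure of 1500 MRC5 cells/well. Data normalized to DMSO (basal) and 100 uM tamoxifen (100% inhibition); AC50 from standard Hill equation.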

[4] = Cell Viability - SK-N-SH (AID 435; calls by dose curve; also: potency is read from the fitted curve at half-maximal effect); conditions: SK-N-SH neuroblastoma cell viability qHTS
Outline: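 Luminescent ATP signal served as the viability read-out after 40 hours of compound treatment of human neuroblastoma SK-N-SH cells. Concentration-response data, scaled between DMSO and 100 uM tamoxifen, gave AC50 values by standard Hill modeling.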

[5] = Cell Viability - NIH 3T3 (AID 541); conditions: NIH 3T3 cell viability, qHTS; activity change, negative = cytotoxicity: at 92.2 µM (top of the series);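 also: plate controls were DMSO alone for no effect and tamoxifen positive control for full effect; nearly all actives have a fitted effect of over 25% in size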
Outline: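 Intracellular ATP (CellTiter-Glo luminescence, 20 min at room temperature) measured after 40 hr compound exposure at 37 °C of 1000 NIH 3T3 mouse fibroblasts/well in complete medium; AC50 derived by Hill-equation modelling of qHTS concentration-response curves.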

[6] = Cell Viability - H-4-II-E (AID 543); conditions: H-4-II-E rat hepatoma viability; series mostly up to 92.2 µM; also: % is scaled to controls: 0 for no effect and ±100 for the full control effect; nearly all actives have a fitted effect of over 35% in size
Outline: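 CellTiter-Glo luminescence (intracellular ATP) measured after 40 h compound exposure at 37 °C in H-4-II-E rat hepatoma cells seeded at 1500/well. Values are AC50s fitted with the standard Hill equation.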

[7] = Cell Viability - SH-SY5Y (AID 544); conditions: SH-SY5Y neuroblastoma cell viability; series mostly up to 92.2 µM; also: nearly all actives have a fitted effect of over 55% in size
Outline: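 Cytotoxicity measured via ATP-dependent luciferase luminescence (CellTiter-Glo) following 40 h, 37 °C exposure of 1500 SH-SY5Y cells per well. Concentration-response data were fitted with the standard Hill equation to give AC50.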

[8] = Cell Viability - Renal Proximal Tubule (AID 545); conditions: renal proximal tubule cells viability, primary cells of rat origin; at 91.7 µM (top of the series); also: nearly all actives have a fitted effect of over 40% in size
Outline: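 Luminescent ATP signal (CellTiter-Glo) served as the viability read-out after 40 hr compound exposure of freshly isolated rat proximal tubule cells at 37 °C. Concentration-dependent ATP loss was fitted with the Hill equation to give AC50.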

[9] = Cell Viability - Mesenchymal (AID 546); conditions: mesenchymal cells viability, qHTS; activity change, negative = cytotoxicity: at 91.7 µM (top of the series);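 also: cells exposed to compound for 40 hours before reading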
Outline: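 Human renal mesenchymal cells (glomerulus-derived), 1000 cells/well, 5 hr 37 °C pre-incubation; compound 40 hr, 37 °C; CellTiter-Glo, 20 min RT; luminescence; AC50 via Hill equation.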

[10] = Cellular Toxicity (caspase-3) Jurkat (AID 655); conditions: Jurkat caspase-3 activation, luminescence, DMSO = 0%, tamoxifen = 100%; at 92.2 µM (top of the series);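 also: cells exposed to compound for 16 h at 37 °C before reading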
Outline: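 5000 Jurkat cells/well; compound 16 hr, 37 °C; Caspase-Glo 3/7 added, 20 min RT; luminescence read. Norm: DMSO = 0%, tamoxifen 100 uM = 100%. AC50, Hill model.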

[11] = Cellular Toxicity (caspase-3) SHSY5Y (AID 657); conditions: SH-SY5Y caspase-3 activation, DMSO zero, 10 µM staurosporine = 100%; series mostly up to 91.7 µM;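 also: cells exposed to compound for 16 hours at 37 °C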
Outline: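 qHTS, SH-SY5Y, 1500 cells/well, 5 h pre-incubation 37 °C; compound 16 h 37 °C; Caspase-Glo 3/7 1 h RT; luminescence. Norm.: DMSO = 0, 10 uM staurosporine = 100%. Hill fit → AC50.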

[12] = Cellular Toxicity (caspase-3) BJ (AID 658); conditions: BJ fibroblasts, luminescence, normalized: DMSO 0%, staurosporine 100%; series mostly up to 91.7 µM;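 also: cells exposed to compound for 16 hours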
Outline: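 qHTS, BJ fibroblasts, 1000 cells/well; 5 hr preincubation, 16 hr compound, 37 °C; Caspase-Glo 3/7 reagent, 1 hr RT; luminescence. DMSO = 0%, 10 uM staurosporine = 100%. Hill-equation AC50.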

[13] = Cellular Toxicity (caspase-3) MRC-5 (AID 659); conditions: MRC-5 cells, luminescence, normalized: DMSO 0%, 10 µM staurosporine 100%; series mostly up to 91.7 µM
Outline: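 MRC-5 fibroblasts, 1500/well; 16 h cpd, 37 °C; Caspase-Glo 3/7, 1 h RT; lumi read. Norm: DMSO = 0%, 10 uM staurosporine = 100%. Hill-fit AC50 from qHTS conc-response.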

[14] = Cellular Toxicity (caspase-3) Mesangial (AID 660); conditions: mesangial cells, normalized: DMSO 0%, 100 µM tamoxifen 100%; series mostly up to 91.7 µM;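 also: combined caspase 3 and 7 activity read by Caspase-Glo luminescence; cells exposed to compound for 16 h before the caspase read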
Outline: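 Caspase 3/7 activation measured by Caspase-Glo 3/7 luminescence (20 min, room temperature) following 16 h exposure of mesangial cells (1000/well); AC50 from Hill-equation fit, normalized to DMSO and 100 uM tamoxifen.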

[15] = Cellular Toxicity (caspase-3) SK-N-SH (AID 661); conditions: SK-N-SH caspase-3 activation, qHTS, DMSO as zero, staurosporine as full; series mostly up to 91.7 µM;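 also: cells exposed to compound for 16 hours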
Outline: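 Caspase 3/7 activation was read by luminogenic substrate cleavage after 16 hour treatment of SK-N-SH cells. Signal was scaled between DMSO and 10 uM staurosporine, and concentration-response data were fitted with the Hill equation for AC50.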

[16] = Cellular Toxicity (caspase-3) H-4-II-E (AID 663); conditions: H-4-II-E rat hepatoma; Potency: caspase-3 activation; series mostly up to 92.2 µM;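 also: cells exposed to compound for 16 hr before readout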
Outline: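 H-4-II-E rat hepatoma, 1500 cells/well, 5 hr settle at 37 °C; compound 16 hr, 37 °C, complete medium; Caspase-Glo 3/7, 20 min RT; luminescence. DMSO = 0%, 100 uM tamoxifen = 100%; Hill-equation AC50.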

[17] = Cellular Toxicity (caspase-3) Hek293 (AID 664); conditions: HEK293 caspase-3 activation, DMSO = 0%, 100 µM tamoxifen = 100%; series mostly up to 92.2 µM;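 also: cells exposed to compound for 16 h at 37 °C before readout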
Outline: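 Concentration-response qHTS: caspase 3/7 activation measured by luminescent aminoluciferin substrate cleavage after 16 h compound exposure of Hek 293 cells. AC50 from Hill equation, with DMSO as basal and 100 uM tamoxifen as 100%.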

[18] = Cellular Toxicity (caspase-3) N2a (AID 665); conditions: N2a cells, luminescence, normalized: DMSO 0%, 10 µM staurosporine 100%; series mostly up to 92.2 µM;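 also: compound exposure lasted 16 h at 37 °C before readout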
Outline: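 Caspase-3/7 activation measured as luminescence from Caspase-Glo reagent (1 h, room temperature) after 16 h compound exposure of mouse N2a cells. AC50 values from Hill-equation concentration-response, scaled between DMSO and 10 uM staurosporine.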

[19] = Cellular Toxicity (caspase-3) NIH 3T3 (AID 666); conditions: NIH 3T3 caspase-3 activation, apoptosis/toxicity, 0% DMSO, 100% is 100 µM tamoxifen; series mostly up to 92.2 µM;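 also: caspase signal read after 16 h compound exposure; 0% = DMSO basal and 100% = 100 µM tamoxifen stimulation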
Outline: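 Caspase-Glo 3/7 luminescence reported caspase activation in 1000 NIH 3T3 cells/well after 16 h compound exposure at 37 C. DMSO set basal and 100 uM tamoxifen set 100% stimulation; concentration-response modeled with the Hill equation for AC50.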

[20] = Cellular Toxicity (caspase-3) Renal Proximal Tubule (AID 667); conditions: renal proximal tubule cells, primary cells freshly taken from rat, solvent-only wells 0%, staurosporine 100%; series mostly up to 91.7 µM;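 also: cells exposed to compound for 16 hours at 37 °C before detection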
Outline: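 AC50 derived by standard Hill fit of concentration-response data, normalized between DMSO basal and 10 uM staurosporine as 100% stimulation. Cells: primary rat kidney proximal tubule, 16 h treatment at 37 °C.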

C=CC(=C)CCC=C(C)C
inactive: Potency [1] > 92 µM | Potency [2] > 92 µM | Potency [3] > 92 µM | Potency [4] > 92 µM | Potency [5] | Potency [6] | Potency [7] | activity change, negative = cytotoxicity [8] 6.82% | activity change, negative = cytotoxicity [9] -3.53% | caspase-3 activation [10] -0.362% | outcome [11] | outcome [12] | outcome [13] | outcome [14] | outcome [15] | Potency [16] | outcome [17] | outcome [18] | outcome [19] | outcome [20]
